The values below come from PubChem BioAssay AID485344 (National Center for Advancing Translational Sciences (NCATS), 2010).

The structures appear in SMILES notation. Several values for one entry are separate records, joined by “and”; a condition that tells them apart may be missing. Equal entries are not always repeated. Out of some 340,000 compounds screened, about 6,900 (2%) were called active. The sample holds actives, similar compounds and a random draw of the others, so the mix is not that of the screen. No stated cut-off is given here; in the data, active means inhibition above about 30%; inactive means below that, where a call was filed. A structure can be active in one record and inactive in another.

For this assay, the target named is D(2) dopamine receptor (Homo sapiens) (UniProt P14416). Briefly: HTS Assay for Allosteric Antagonists of the Human D2 Dopamine Receptor: Primary Screen for Antagonists. Further: 0% is about no effect. Conditions: HEK293 TREx D2 cells, calcium flux, dopamine EC80; at 10 µM; stronger effect = higher value. An excerpt: NIH Chemical Genomics Center [NCGC] NIH Molecular Libraries Probe Centers Network [MLPCN] MLPCN Grant: NS064831-01 Assay Submitter (PI): David Sibley Dopamine receptors (DARs) are involved in the etiology and/or therapy of a number of neuropsychiatric and endocrine disorders. For instance, all receptor-based antiparkinsonian drugs work via stimulating the D2 DAR subtype whereas all FDA-approved antipsychotic agents are antagonists of this receptor. […] There are three different types of allosteric modulators that we are seeking, two of which will stimulate or augment receptor signaling, allosteric agonists and potentiators, while the third, allosteric antagonists, will attenuate receptor signaling. The present primary screening assay measures compound antagonism after an EC80 addition of dopamine by tracking calcium flux in a […], inducible Hek293 Trex D2 cell line.
Sequence of D(2) dopamine receptor (Homo sapiens) (P14416 whole entry, looked up): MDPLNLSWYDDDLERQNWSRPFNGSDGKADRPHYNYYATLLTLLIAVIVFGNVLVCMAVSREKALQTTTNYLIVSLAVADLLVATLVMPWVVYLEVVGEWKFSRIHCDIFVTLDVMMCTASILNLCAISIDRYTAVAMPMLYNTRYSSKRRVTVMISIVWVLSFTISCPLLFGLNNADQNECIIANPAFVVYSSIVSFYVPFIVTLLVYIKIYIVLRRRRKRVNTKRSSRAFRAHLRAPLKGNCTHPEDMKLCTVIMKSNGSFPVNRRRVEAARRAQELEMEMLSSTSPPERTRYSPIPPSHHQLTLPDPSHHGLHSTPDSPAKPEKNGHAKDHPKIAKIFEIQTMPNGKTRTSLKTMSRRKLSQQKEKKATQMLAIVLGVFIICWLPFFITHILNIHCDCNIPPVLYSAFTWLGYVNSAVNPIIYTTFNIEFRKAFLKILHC
Freshly passaged cells are plated in 1536 well black, clear bottom plates at a density of 4000 cells/well in 3 ul of complete media containing 1x tetracycline inducer. After an overnight incubation at 30 C in 5% CO2, cells are loaded with 2 ul of the no wash Calcium Assay Kit (ABD Bioquest) and incubated at room temperature for 30 to 90 minutes. Agonist read: A 10 cycle (1 second/cycle) baseline measurement is taken and then the FDSS online 1536 pintool delivers 23 nl of compound library (as well as dopamine controls) to the plate. The plate is measured for kinetically at 1 cycle/sec for 180 seconds. Following the 180 second read, 1 ul of an EC80 (negative modulation assay) is delivered by an onboard pipette head. Measurements are taken kinetically for an additional 180 seconds.
Regarding `COc1cc(C(=O)Nc2ncccc2C)ccc1OCC(=O)N1CCOCC1`, the inhibition is -21.1% (inactive). In the case of `CCc1nnc(NC(=O)CSc2nnc(-c3ccncc3)n2Cc2ccccc2)s1` it was 30.7% (active); in that of `N#CCC(=O)Nc1ccc(C(=O)OCC(=O)Nc2sc3c(c2C#N)CCCC3)cc1`, -5.79% (inactive); in that of `O=C(O)c1cc(S(=O)(=O)Nc2ccc3cn[nH]c3c2)ccc1Br`, -28.4% (inactive). Then `OCC[C@H]1C[C@@H](O)[C@H](O)[C@@]2(OCCc3ccccc32)O1`, with 3.29% (inactive); and `Cc1csc(NC(=S)Nc2cccc(Cl)c2)n1`, with 32.1% (active). In the case of `Cc1ccc(NC(=O)OCCNC(=O)c2ccncc2)cc1` it was -36.9% (inactive). Consider `CC(C)(C)C(=O)COC(=O)c1cc(S(=O)(=O)N2CCCCC2)ccc1N1CCOCC1`, for which the inhibition is 1.2% (inactive). In the case of `Fc1ccccc1Cn1cnc(NC(=S)NCCc2ccccc2)n1` it was 40.1% (active); in that of `CCCCCCOc1ccc(OC(=O)c2cccnc2)cc1`, 3.26% (inactive); in that of `OC(CNCCc1ccc(Cl)cc1Cl)COc1ccccc1` (stereo not given), -28.1% (inactive). `CCOc1ccccc1OCCCNCc1ccccc1`: the inhibition was 50% (active). Then `O=C(CCCc1ccccc1)NCc1ccccc1`, with 7.76% (inactive); and `CSc1ccccc1C(=O)OCC(=O)N1CCN(C(C)=O)CC1`, with 0.24% (inactive); and `NS(=O)(=O)c1ccc(NC(=O)COC(=O)CCc2c[nH]c3ccccc23)cc1`, with 2.49% (inactive). Then `COc1ccc(CN2CC(C(=O)NCCc3ccc(Cl)cc3)CC2=O)cc1` (stereo not given), with 4.69% (inactive); and `CCCCc1ccc(NS(=O)(=O)c2cccc(C(=O)N3CCCN(C)CC3)c2)cc1`, with 16.6% (inactive).

`CCOC(=O)Nc1ccc(NC(=O)OCC)cc1`: the inhibition is 38.8% (active). In the case of `N#Cc1ccc(CN2CCN(CC(=O)Nc3ccccc3C(=O)NC3CC3)CC2)cc1` it was 4.29% (inactive); in that of `c1ccc(CC2CCN(c3nc4ccccc4n4cnnc34)CC2)cc1`, 37.6% (active); in that of `O=C(CCCN1CCc2[nH]c3ccc(F)cc3c2C1)c1ccc(F)cc1`, 92.7% (active). In the case of `CCOC(=O)Cn1c(CN(Cc2ccccc2)Cc2ccccc2)nc2c1c(=O)[nH]c(=O)n2C` it was -7.46% (inactive); in that of `CCn1c(COc2ccccc2)nnc1SCC(=O)NCc1ccco1`, -10.2% (inactive). Then `O=C(COC(=O)c1c(Cl)cccc1Cl)Nc1cccc(S(=O)(=O)NC2=NCCCCC2)c1`, with -9.77% (inactive). As to `COC(=O)Cn1c(O)c(N=NC(=O)OC)c2ccccc21`, the inhibition was 11.2% (inactive). Regarding `CN1CCN(CCCCOc2cccc3ccccc23)CC1`, the inhibition was 15.6% (inactive). For `CCOC(=O)N1CCN(S(=O)(=O)c2ccc3c(c2)C(C)C(=O)N3)CC1` (stereo not given), the inhibition is -7.55% (inactive). Then `O=C(CN1CCCCC1)NC(=O)Nc1ccccc1F`, with -3.1% (inactive); and `Cc1ccc(OCC(=O)Nc2ccccc2C(=O)NC2CC2)cc1`, with -3.15% (inactive); and `CCCC(=O)Nc1ncnc2c1ncn2[C@@H]1O[C@@H]2OP(=O)(O)OC[C@H]2[C@H]1OC(=O)CCC`, with -4.97% (inactive). Take `CCc1ccc(OCC(O)CN2CCN(CCO)CC2)cc1` (stereo not given): the inhibition was -7.21% (inactive). In the case of `CS(=O)(=O)N1CCC(C(=O)N2CCN(c3ccccc3)CC2)CC1` it was 47.3% (active). Then `CC(=O)c1ccc(NC(=O)C2CC(=O)Nc3nc4ccccc4n32)cc1` (stereo not given), with -1.67% (inactive). Then `Cc1ccc(S(=O)(=O)N(C)CC(=O)OCC(=O)Nc2ccccc2)cc1`, with -5.35% (inactive); and `O=C(Oc1ccc(Br)cc1)c1cccnc1`, with 38.5% (active).

`O=C(COC(=O)C1CCCCC1)Nc1ccc([N+](=O)[O-])cc1`: the inhibition was 35.3% (active). Then `O=C1C=C(c2cc(C(F)(F)F)cc(C(F)(F)F)c2)C[C@@H](c2ccc3c(c2)OCO3)C1`, with 8.46% (inactive); and `C=C1CCC(N(O)c2cc(C)on2)C(=C)CCC2C1CC2(C)C` (stereo not given), with -0.609% (inactive). In the case of `OCCC1CN(Cc2cccc(OC3CCCC3)c2)CCN1Cc1ccsc1` (stereo not given) it was 65.5% (active); in that of `O=S(=O)(c1ccccc1)N1CCC(c2ccccc2)CC1`, 0.0462% (inactive). `Clc1ccc(C[n+]2cc(-c3ccc(Cl)cc3)n3c2CCC3)cc1`: the inhibition was 44.4% (active). In the case of `O=C(COC(=O)CNC(=O)C1CCCCC1)Nc1cccc(F)c1` it was -2.8% (inactive); in that of `CCNC(=O)N1CCN(S(=O)(=O)c2ccc3c(c2)OCCCO3)CC1`, 11.7% (inactive); in that of `CC(NC(=O)c1ccc(S(=O)(=O)Nc2ccccc2)cc1)c1ccc(S(N)(=O)=O)cc1` (stereo not given), 11.4% (inactive). For the compound `CCc1nn(CCCN2CCN(c3cccc(Cl)c3)CC2)c(=O)n1CCOc1ccccc1`, the inhibition is 10.2% (inactive) and 47% (active).

`O=C(c1cc2sccc2n1Cc1ccc(F)cc1)N1CCc2ccccc21`: the inhibition is -20.3% (inactive).

For the compound `CCc1sc(C(=O)N2CCN(CC(=O)Nc3cccc(F)c3)CC2)cc1C`, the inhibition is 22.4% (inactive). Then `COc1cccc(N2CC(NC(=O)c3ccc4ccccc4c3)CC2=O)c1` (stereo not given), with 34.4% (active); and `Cc1[nH]c2ccccc2c1C(=O)C(C)Sc1nnc(C2CC2)o1` (stereo not given), with -40.9% (inactive). Turning to `Cc1ccc2cc(CCNC(=O)c3ccc4c(c3)OCO4)c(=O)[nH]c2c1`, the inhibition was -22% (inactive). Then `C=CCN1C(=O)C(O)(CC(=O)c2ccccn2)c2ccccc21` (stereo not given), with 3.67% (inactive); and `CC1(C)CC(=O)C=C(c2cccc3c2Oc2ccccc2S3)C1`, with 2.71% (inactive). Then `Cc1c(Cl)cccc1NC(=S)NCc1ccc2c(c1)OCO2`, with -3.97% (inactive); and `COc1ccc(CN2CCCC(N3CCc4ccccc4C3)C2)c(O)c1` (stereo not given), with -20% (inactive).

Take `Cc1cc(OCCN2CCCC2)ccc1C(C)C`: the inhibition was -8.05% (inactive). As to `COc1ccc(OC)c(CNC(=O)C2CCCN(c3nc4ccccc4o3)C2)c1` (stereo not given), the inhibition was -3% (inactive). Then `COc1ccc(CC2(CO)CCN(Cc3cnn(C)c3)CC2)cc1`, with -4.17% (inactive); and `Cc1ccc(NC(=S)N(CCCN2CCC(C)CC2)Cc2ccco2)cc1`, with 34.7% (active). Then `CC(NC(=O)CN(C)S(=O)(=O)c1ccc(F)cc1)C1CC2CCC1C2` (stereo not given), with 2.6% (inactive); and `O=C(O)c1ccc(Cn2c(=S)[nH]c3cc(Cl)ccc3c2=O)cc1`, with -1.7% (inactive). In the case of `CC(=O)Nc1ccc(NC(=O)CSc2nnc(C3CC3)n2-c2ccccc2)cc1` it was 2.45% (inactive); in that of `CCOCCCNCc1cc(Br)ccc1OCC`, 6.96% (inactive); in that of `Cc1ccc(S(=O)(=O)N(C)C)cc1NC(=O)C(C)OC(=O)c1ccc2ccccc2n1` (stereo not given), 5.2% (inactive).

On to `C/C(=N\NC(=S)NCc1ccccc1)C1CCCCC1`, for which the inhibition is -10.6% (inactive). Then `CN(C)S(=O)(=O)c1ccc(Cl)c(NC(=O)COC(=O)CC(NC(N)=O)c2ccc(Cl)cc2)c1` (stereo not given), with 8.54% (inactive); and `COc1cccc(CNC(=O)COC(=O)CN2C(=O)NC3(CCCCC3C)C2=O)c1` (stereo not given), with 4.18% (inactive). Then `CC1(C)CC(=O)C=C(c2ccc(Cl)c(C(F)(F)F)c2)C1`, with 4.19% (inactive); and `COCCN(C(=O)CC1CCCCC1)c1c(N)n(CC(C)C)c(=O)[nH]c1=O`, with -47.9% (inactive). Regarding `CCC1(C)NC(=O)N(CC(=O)N2CCN(c3cccc(Cl)c3)CC2)C1=O` (stereo not given), the inhibition was 22.3% (inactive).

For the compound `Cc1ccc2nnn(Cc3cccc(C(C)(C)C)c3O)c2c1`, the inhibition is 6.04% (inactive). In the case of `COc1ccccc1C(=O)NC(CCSC)C(=O)NNC(=O)c1csc(N2CCOCC2)n1` (stereo not given) it was 6.58% (inactive); in that of `COCCNCCOCCOc1cccc(OC)c1`, -3.27% (inactive). Then `CCOC(=O)C1=C(C)NC2=C(C(=O)CC(C)(C)C2)C1c1ccsc1` (stereo not given), with -9.11% (inactive); and `CC[C@H](C)C(=O)N[C@H]1CCCN1C(=O)/C=C/c1ccccc1`, with 3.07% (inactive); and `Cc1cc(C(=O)N/N=C/c2ccccc2[N+](=O)[O-])c(C)o1`, with 2.69% (inactive).

With `Cc1ccccc1-c1cc(C(=O)NCC2CC2)n(CC2CC(c3cccnc3)=NO2)n1` (stereo not given), the inhibition was 2.25% (inactive). In the case of `N/C(=N\OC(=O)/C=C/c1ccccc1)c1ccc(Br)cc1` it was -2.34% (inactive); in that of `Cc1c(C(C)CCCO)oc(=O)c2c1Oc1c(C)c(C(C)C[C@@H](C)O)oc(=O)c1C2` (stereo not given in full), 17% (inactive). Then `CCn1c(SCC(=O)Nc2nccs2)nnc1-c1ccco1`, with 83% (active); and `CN(C)C(=O)c1nc2ccc(Cl)cn2c1CN1CCN(c2ncccn2)CC1`, with -10.8% (inactive); and `O=C(O)C1C2C=CC(C2)C1C(=O)NCc1ccccc1` (stereo not given), with 3.26% (inactive). Turning to `O=C(COC(=O)c1ccccc1SCC(=O)N1CCCC1)Nc1ccccc1OC(F)F`, the inhibition is -3.18% (inactive). In the case of `Cc1cccc2c1N(CC(=O)OC(C)C)C(=O)C2=O` it was 0.945% (inactive). With `c1ccc(-c2cnc(CN3CCN(c4ccccc4)CC3)o2)cc1`, the inhibition is 77.7% (active). Then `CCOC(=O)c1c(Cc2ccc(Cl)cc2)c[nH]c1C`, with -4.64% (inactive); and `c1ccc(COc2nsnc2N2CCOCC2)cc1`, with -11.6% (inactive).

Regarding `CCCc1nnc(NC(=O)c2cc(OC)cc(OC)c2)s1`, the inhibition is -9.73% (inactive).

As to `Cc1c(CN2CC[C@@H](N3CCN(c4ccccn4)CC3)[C@H](O)C2)[nH]c2ccc(F)cc12`, the inhibition is 51.4% (active). Then `Cc1cc(F)ccc1NC(=S)NCCc1ccccc1`, with -0.203% (inactive); and `COc1ccccc1OCC(O)CN1CCOCC1` (stereo not given), with 3.41% (inactive).
